This is a sample that favours compounds with a hit; in the whole collection about 6.7% have one here.
Pf Dd2 growth = P. falciparum Dd2 growth inhibition. activity change, % at 10 µM. SYBR Green, 72 h; hits give low values. 2.3% of 94,000 active. AID 1159554; in the data active = activity change below about -80%; inconclusive = no clear call, values can overlap the other calls
T cruzi growth-1 = inhibitors of T. cruzi proliferation; T. cruzi beta-gal in NIH3T3, GalScreen luminescence, 90 h; inhibition, % at 8.34 µM; 5.9% of 77,000 active; AID 624255;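 active = mean inhibition above about 93%, with at least 55% of replicates each passing it, limit read from the data, passing the limit was not always enough; inconclusive = only one of those two conditions holds; inactive = neither condition holds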
C diff growth = C. difficile growth inhibition | Clostridium difficile clinical isolate growth, OD600, 24 h; hits give low values | growth activity, negative = inhibition, % at 16 µg/mL (by protocol) | 0.25% of 86,000 active | AID 1259249;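 active = mean growth activity at or below -80% and every replicate also at or below -80%; inconclusive = mean at or below -80% but some replicate above -80%; inactive = mean growth activity above -80%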;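 also: 0% = DMSO wells and -100% = levofloxacin 16 µg/mL wells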
T cruzi growth-2 = blocks T. cruzi growth in NIH3T3 host cells; inhibition, % at 8.35 µM; shares compounds with T cruzi growth-1; 72% of 5,600 active; T. cruzi beta-gal in NIH3T3, GalScreen luminescence, 90 h;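 active = mean replicate inhibition above about 95% and at least 55% of replicates individually reaching it, limit read from the data; inconclusive = only one of the two criteria is met; inactive = neither criterion is met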
T cruzi growth-3 = blocks T. cruzi growth in NIH3T3 host cells. inhibition, % at 2.09 µM. shares compounds with T cruzi growth-1. T. cruzi beta-gal in NIH3T3, GalScreen luminescence, 90 h. 21% of 5,600 active. AID 651740;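 active = mean inhibition above about 95%, with at least 55% of replicates also reaching it, limit read from the data; inconclusive = meets just one of the two conditions; inactive = meets neither condition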;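 also: plate controls were neutral control median for no effect and positive control median for full effect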
NIH3T3 tox = cytotoxicity in mouse NIH/3T3 fibroblasts; shares compounds with T cruzi growth-1; NIH/3T3 viability, CellTiter-Glo ATP luminescence, 90 h; cytotoxicity (signal decrease), % at 8.35 µM; 14% of 5,600 active; AID 651742;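 active = mean signal decrease across replicates above about 35% based on untreated-well scatter, with enough replicates individually passing, limit read from the data; inconclusive = no rule stated though some were filed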;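 also: 0% = median of neutral control wells and 100% = median of positive control wells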
NIH3T3 tox 2 = kills mouse NIH/3T3 fibroblasts. AID 651744. shares compounds with T cruzi growth-1. 56% of 5,600 active. NIH/3T3 viability, CellTiter-Glo ATP luminescence, 90 h. inhibition, % at 24.9 µM;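 active = mean loss of cell viability signal at or above a set limit, and enough replicates individually reaching it; inconclusive = meets only the mean limit or only the replicate share; inactive = meets neither condition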;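 also: 0% = median of neutral control wells and 100% = median of positive control wells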
The depositor's hits bear a star; ? = inconclusive; / = no result shown.

SMILES	Pf Dd2 growth	T cruzi growth-1	C diff growth	T cruzi growth-2	T cruzi growth-3	NIH3T3 tox	NIH3T3 tox 2
C[C@@H]1CN([C@@H](C)CO)S(=O)(=O)c2ccc(C#Cc3ccc(F)cc3)cc2O[C@@H]1CN(C)S(=O)(=O)c1ccc(F)cc1	-44	114*	13	106*	115*	26	43*
C[C@H](CO)N1C[C@H](C)[C@@H](CN(C)C(=O)C2CCCCC2)OCCCC[C@H](C)Oc2ccc(NC(=O)Nc3ccc(F)cc3)cc2C1=O	1	84	-1	/	/	/	/
CCCNC(=O)N1[C@@H]2CN(C(=O)c3cccnc3)c3ccccc3[C@@H]2[C@@H]1CO	2	33	-9	/	/	/	/
C[C@@H]1CN([C@H](C)CO)S(=O)(=O)c2ccc(C#CC3CC3)cc2O[C@@H]1CN(C)CC1CCOCC1	-5	48	-2	/	/	/	/
C[C@H](CO)N1C[C@H](C)[C@H](CN(C)C(=O)C2CCC2)Oc2cc(-c3ccc(F)cc3)ccc2S1(=O)=O	-38	83	/	/	/	/	/
CCCC#Cc1ccc2c(c1)O[C@H](CN(C)Cc1cccnc1)[C@H](C)CN([C@@H](C)CO)S2(=O)=O	-24	109*	1	99*	52	54*	?
C[C@@H]1CN([C@H](C)CO)S(=O)(=O)c2ccc(C3=CCCCC3)cc2O[C@H]1CN(C)Cc1cccnc1	-66	/	-4	/	/	/	/
C[C@@H]1CN([C@H](C)CO)C(=O)c2cc(NC(=O)Nc3cccc4ccccc34)ccc2O[C@@H](C)CCCCO[C@H]1CN(C)S(=O)(=O)c1ccc(Cl)cc1	?	23	5	/	/	/	/
C[C@@H]1CN([C@H](C)CO)C(=O)c2cc(-c3ccc(C(=O)N(C)C)cc3)cnc2O[C@H]1CN(C)C	33	14	-2	/	/	/	/
COCC(=O)Nc1ccc2c(c1)[C@H]1C[C@H](CC(=O)NCc3ccncc3)O[C@H](CO)[C@H]1O2	9	50	-6	/	/	/	/
COCC#Cc1ccc2c(c1)O[C@H](CN(C)Cc1ccccc1)[C@@H](C)CN([C@@H](C)CO)S2(=O)=O	-40	?	4	102*	72	21	104*
C[C@@H]1CN([C@H](C)CO)C(=O)c2cc(NC(=O)Nc3ccccc3)ccc2O[C@@H](C)CCCCO[C@@H]1CN(C)S(=O)(=O)c1ccccc1	-64	7	/	/	/	/	/
C[C@@H]1CCCCO[C@@H](CN(C)S(=O)(=O)c2cccs2)[C@@H](C)CN([C@H](C)CO)C(=O)c2cc(NC(=O)NC3CCCCC3)ccc2O1	-68	103*	7	34	2	6	39*
O=C(Nc1cccc(Cl)c1)N[C@@H]1CC[C@@H](CCNC(=O)C2CCCC2)O[C@@H]1CO	-11	/	-11	/	/	/	/
CCCNC(=O)N1CC2(CN(S(=O)(=O)CC)C2)c2c(n(C)c3cc(OC)ccc23)[C@H]1CO	13	/	8	/	/	/	/
CC(C)NC(=O)Nc1ccc2c(c1)C(=O)N([C@H](C)CO)C[C@H](C)[C@H](CN(C)Cc1ccc(Cl)c(Cl)c1)OCCCC[C@@H](C)O2	/	/	11	/	/	/	/
COCC(=O)Nc1ccc2c(c1)[C@H]1C[C@@H](CC(=O)NCCN3CCCCC3)O[C@H](CO)[C@H]1O2	15	15	-1	/	/	/	/
COc1cccc(-c2ccc3c(c2)[C@@H]2[C@@H](CCN2S(=O)(=O)c2ccccc2OC)[C@H](CO)N3C)c1	-10	25	4	/	/	/	/
C[C@H]1CN([C@@H](C)CO)C(=O)c2cc(NC(=O)Cc3ccccc3)ccc2O[C@H]1CN(C)Cc1ccc(C(=O)Nc2ccccc2N)cc1	-68	?	2	78	36	7	?
Cc1cccc(-c2ccc([C@@H]3[C@@H](CO)N4CCCCN(S(=O)(=O)c5cccc(C)c5)C[C@@H]34)cc2)c1	-41	89	-9	/	/	/	/
O=C(Nc1cc(F)ccc1F)N1CCCCN2[C@H](CO)[C@@H](c3ccc(-c4cccnc4)cc3)[C@H]2C1	-26	61	-10	/	/	/	/
C[C@H](CO)N1C[C@H](C)[C@@H](CN(C)S(=O)(=O)c2ccc(F)cc2)Oc2cc(C#Cc3ccc(F)cc3)ccc2S1(=O)=O	-48	107*	5	100*	109*	28	65*
C[C@H]1CN([C@@H](C)CO)S(=O)(=O)c2ccc(-c3ccccc3)cc2O[C@@H]1CN(C)Cc1cccc(F)c1	-73	119*	30	89	108*	?	103*

Assay outcomes: PubChem, Broad Institute
